For part of these data: Entries with a potency or affinity are not part of this list.
How the values were obtained:
Set-up in all cases: scale not given: direction of the effect not stated beside the values
[1] = biological target: Protein translocase subunit SecA (Escherichia coli (strain K12)) (UniProt P10408); assay: Assay to Identify E. coli SecA ATPase Inhibitors; type: functional; conditions: 30 µM
[2] = biological target: T1, Ubiquitin-activating enzyme e1, putative (Leishmania donovani (strain BPK282A1)) (UniProt E9BSI1); assay: Leishmania donovani Ubiquitin Activating Enzyme (LdE1); type: functional; conditions: 30 µM
T1 sequence (whole entry): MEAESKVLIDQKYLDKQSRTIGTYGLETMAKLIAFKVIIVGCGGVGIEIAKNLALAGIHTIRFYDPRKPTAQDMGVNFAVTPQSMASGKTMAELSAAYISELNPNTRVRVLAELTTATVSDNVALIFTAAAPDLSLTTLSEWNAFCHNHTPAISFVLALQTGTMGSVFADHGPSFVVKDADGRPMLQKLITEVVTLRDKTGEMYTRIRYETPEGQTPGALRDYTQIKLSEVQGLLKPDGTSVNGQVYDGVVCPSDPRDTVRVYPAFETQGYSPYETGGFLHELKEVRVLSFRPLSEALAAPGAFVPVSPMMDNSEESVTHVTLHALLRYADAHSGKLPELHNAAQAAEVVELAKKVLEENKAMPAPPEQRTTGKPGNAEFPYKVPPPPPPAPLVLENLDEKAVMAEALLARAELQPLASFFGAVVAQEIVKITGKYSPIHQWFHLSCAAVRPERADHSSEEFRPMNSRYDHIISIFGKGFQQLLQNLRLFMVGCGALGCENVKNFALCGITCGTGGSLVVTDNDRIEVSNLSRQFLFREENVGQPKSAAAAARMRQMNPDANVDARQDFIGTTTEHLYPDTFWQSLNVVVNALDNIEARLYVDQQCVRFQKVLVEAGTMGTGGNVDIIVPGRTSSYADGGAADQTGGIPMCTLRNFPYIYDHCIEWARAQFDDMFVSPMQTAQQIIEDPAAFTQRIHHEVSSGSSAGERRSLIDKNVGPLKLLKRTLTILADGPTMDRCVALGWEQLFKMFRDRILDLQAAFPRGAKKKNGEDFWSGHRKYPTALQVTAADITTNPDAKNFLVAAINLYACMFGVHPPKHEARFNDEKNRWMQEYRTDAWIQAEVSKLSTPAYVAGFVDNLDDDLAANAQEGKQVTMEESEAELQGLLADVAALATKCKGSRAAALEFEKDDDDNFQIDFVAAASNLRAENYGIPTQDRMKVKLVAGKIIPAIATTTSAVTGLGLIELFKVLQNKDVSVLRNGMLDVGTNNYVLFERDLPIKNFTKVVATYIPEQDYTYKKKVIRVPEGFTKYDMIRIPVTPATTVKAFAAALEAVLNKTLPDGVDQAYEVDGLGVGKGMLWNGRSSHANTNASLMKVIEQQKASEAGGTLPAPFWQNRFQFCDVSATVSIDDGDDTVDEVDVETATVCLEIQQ

[3] = biological target: AMP-activated protein kinase, AMPK (Homo sapiens) (UniProt P54646+O43741+P54619+Q9UGJ0+Q9Y478+Q13131+Q9UGI9); assay: AMP-dependent Kinase enzyme assay. An in vitro enzyme assay that detects ADP turnover that is directly proportional to AMPK activity. This uses naive AMPK that is activated during the assay with MK-8722; type: functional; conditions: 30 µM
[4] = biological target: Sialic acid-binding Ig-like lectin 9 (Homo sapiens) (UniProt Q9Y336); assay: Hs-Siglec9 ALPHAscreen SOP 20170721; conditions: 10 µM
Sequence of Sialic acid-binding Ig-like lectin 9 (Homo sapiens) (Q9Y336 whole entry): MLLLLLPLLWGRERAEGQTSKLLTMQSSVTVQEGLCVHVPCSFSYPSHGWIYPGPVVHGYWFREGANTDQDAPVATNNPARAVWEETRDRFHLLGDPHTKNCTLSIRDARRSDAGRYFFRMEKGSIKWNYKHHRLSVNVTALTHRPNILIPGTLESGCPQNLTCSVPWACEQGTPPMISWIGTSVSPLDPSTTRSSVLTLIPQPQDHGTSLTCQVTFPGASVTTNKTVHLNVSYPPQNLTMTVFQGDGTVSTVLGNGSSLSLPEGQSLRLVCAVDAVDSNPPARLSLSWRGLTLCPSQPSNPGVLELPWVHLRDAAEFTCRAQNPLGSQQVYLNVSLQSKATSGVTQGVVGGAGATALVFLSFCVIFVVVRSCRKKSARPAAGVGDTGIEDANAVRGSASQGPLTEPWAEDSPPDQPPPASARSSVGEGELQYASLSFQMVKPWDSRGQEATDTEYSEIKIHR

Trypanosoma cruzi = assay: Trypanosoma cruzi phosphomannomutase and mannose-1-phosphate guanylyltransferase assay; type: functional; conditions: 10 µM
[5] = biological target: T2, Arginase-2, mitochondrial (Homo sapiens) (UniProt P78540); assay: in vitro enzyme assay to detect the production of urea directly proportional to the activity of Arginase II; type: functional; conditions: 33.3 µM; further: in the data most compounds retested in dose-response had high values
T2 sequence (whole entry): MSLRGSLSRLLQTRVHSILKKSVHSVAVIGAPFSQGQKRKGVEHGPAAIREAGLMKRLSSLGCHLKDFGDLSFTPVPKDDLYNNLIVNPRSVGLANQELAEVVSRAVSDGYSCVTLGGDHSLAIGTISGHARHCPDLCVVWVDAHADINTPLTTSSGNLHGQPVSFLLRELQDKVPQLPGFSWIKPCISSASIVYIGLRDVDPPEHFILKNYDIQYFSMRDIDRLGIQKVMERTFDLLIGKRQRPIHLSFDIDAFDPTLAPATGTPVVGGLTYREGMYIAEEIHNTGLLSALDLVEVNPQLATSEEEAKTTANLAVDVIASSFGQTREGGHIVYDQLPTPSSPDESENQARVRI

[6] = biological target: T3, Proteasome subunit beta (Trypanosoma cruzi) (UniProt O96673); assay: Trypanosoma cruzi proteasome chymotrypsin-like activity (TcProtChymo) assay.; further: in the data most compounds retested in dose-response had high values; type: functional; conditions: 9.37 µM
T3 sequence (whole entry): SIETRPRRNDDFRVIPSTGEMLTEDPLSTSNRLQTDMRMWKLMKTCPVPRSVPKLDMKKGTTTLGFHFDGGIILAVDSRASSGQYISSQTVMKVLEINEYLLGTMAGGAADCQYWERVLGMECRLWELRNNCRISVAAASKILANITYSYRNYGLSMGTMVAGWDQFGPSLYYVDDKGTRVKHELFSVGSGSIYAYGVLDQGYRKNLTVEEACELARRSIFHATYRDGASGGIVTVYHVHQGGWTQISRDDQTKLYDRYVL

Homo sapiens = organism: Homo sapiens; assay: To identify inhibition of the IFN signalling (Jak-Stat) pathway via expression of an eGFP reporter gene under the control of an IFN-stimulated response element (ISRE) containing MxA promoter.; type: functional; conditions: 30 µM
[7] = biological target: T4, Tyrosyl-tRNA synthetase, putative (Trypanosoma cruzi (strain CL Brener)) (UniProt Q4DSP6); assay: Trypanosoma cruzi tyrosyl tRNA synthetase (TcYRS) _High Tyrosine SOP; type: functional; conditions: 30 µM; further: in the data most compounds retested in dose-response had high values
T4 sequence (whole entry): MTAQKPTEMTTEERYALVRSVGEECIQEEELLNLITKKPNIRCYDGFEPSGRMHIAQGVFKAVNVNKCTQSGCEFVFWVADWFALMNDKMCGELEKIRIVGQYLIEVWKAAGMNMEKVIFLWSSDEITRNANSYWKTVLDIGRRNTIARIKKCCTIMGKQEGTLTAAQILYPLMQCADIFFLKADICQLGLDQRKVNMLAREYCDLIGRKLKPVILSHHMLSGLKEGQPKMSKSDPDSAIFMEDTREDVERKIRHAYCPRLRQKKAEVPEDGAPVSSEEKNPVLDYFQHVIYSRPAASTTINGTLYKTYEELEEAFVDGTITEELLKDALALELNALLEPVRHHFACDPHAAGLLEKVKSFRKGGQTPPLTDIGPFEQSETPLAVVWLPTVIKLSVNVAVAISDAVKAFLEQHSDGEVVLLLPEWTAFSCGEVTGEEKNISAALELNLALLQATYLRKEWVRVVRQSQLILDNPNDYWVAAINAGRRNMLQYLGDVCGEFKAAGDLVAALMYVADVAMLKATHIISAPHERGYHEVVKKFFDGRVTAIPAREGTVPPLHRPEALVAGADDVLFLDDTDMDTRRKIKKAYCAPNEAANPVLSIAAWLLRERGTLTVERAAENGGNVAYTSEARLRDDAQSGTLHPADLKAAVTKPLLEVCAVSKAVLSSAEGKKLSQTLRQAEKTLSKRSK

[8] = biological target: T4, Tyrosyl-tRNA synthetase, putative (Trypanosoma cruzi (strain CL Brener)); assay: Trypanosoma cruzi tyrosyl tRNA synthetase (TcYRS) SOP; type: functional; conditions: 30 µM
[9] = biological target: Chromo domain-containing protein 1 (Saccharomyces cerevisiae (strain ATCC 204508 / S288c) (Baker's yeast)) (UniProt P32657); assay: ScCHD-1 Enzyme Inhibition Assay; type: functional; conditions: 30 µM; further: in the data most compounds retested in dose-response had high values
Sequence of Chromo domain-containing protein 1 (Saccharomyces cerevisiae (strain ATCC 204508 / S288c) (Baker's yeast)) (P32657 whole entry, the tested form may be a part): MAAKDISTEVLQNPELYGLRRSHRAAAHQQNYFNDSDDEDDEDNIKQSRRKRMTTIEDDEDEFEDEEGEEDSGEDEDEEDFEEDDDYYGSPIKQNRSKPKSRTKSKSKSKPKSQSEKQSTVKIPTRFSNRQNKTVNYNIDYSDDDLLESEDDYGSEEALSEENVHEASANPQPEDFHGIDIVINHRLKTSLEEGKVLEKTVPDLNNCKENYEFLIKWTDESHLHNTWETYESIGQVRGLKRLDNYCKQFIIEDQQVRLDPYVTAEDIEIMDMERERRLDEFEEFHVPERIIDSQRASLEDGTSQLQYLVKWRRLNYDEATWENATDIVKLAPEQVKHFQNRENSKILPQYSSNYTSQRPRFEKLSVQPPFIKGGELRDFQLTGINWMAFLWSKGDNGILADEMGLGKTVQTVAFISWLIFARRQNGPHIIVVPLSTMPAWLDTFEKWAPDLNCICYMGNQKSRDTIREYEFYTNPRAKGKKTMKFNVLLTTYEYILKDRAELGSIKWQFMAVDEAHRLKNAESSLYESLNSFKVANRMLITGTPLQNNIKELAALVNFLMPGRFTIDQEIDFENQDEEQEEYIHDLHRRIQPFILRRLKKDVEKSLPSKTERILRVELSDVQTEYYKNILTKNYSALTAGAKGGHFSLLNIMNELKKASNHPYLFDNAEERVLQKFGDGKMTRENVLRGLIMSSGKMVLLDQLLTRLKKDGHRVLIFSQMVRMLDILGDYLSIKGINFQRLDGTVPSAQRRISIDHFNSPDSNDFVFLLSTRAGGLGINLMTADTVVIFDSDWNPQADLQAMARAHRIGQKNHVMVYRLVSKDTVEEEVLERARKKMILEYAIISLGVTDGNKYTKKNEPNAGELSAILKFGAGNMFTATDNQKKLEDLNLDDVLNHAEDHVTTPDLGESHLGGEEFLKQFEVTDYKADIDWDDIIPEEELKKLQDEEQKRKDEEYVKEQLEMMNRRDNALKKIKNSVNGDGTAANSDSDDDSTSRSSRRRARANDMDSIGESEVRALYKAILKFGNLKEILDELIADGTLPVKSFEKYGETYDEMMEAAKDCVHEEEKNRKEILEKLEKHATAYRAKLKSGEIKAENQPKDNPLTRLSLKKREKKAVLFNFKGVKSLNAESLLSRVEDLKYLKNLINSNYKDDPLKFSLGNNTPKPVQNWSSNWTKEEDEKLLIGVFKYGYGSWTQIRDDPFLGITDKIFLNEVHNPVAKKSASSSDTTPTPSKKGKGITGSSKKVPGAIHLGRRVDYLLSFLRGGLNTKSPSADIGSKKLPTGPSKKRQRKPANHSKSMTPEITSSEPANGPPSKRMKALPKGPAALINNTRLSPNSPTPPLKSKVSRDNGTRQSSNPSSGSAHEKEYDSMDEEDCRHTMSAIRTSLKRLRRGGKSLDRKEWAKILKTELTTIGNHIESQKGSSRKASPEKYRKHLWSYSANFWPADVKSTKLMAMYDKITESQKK

Sequence of Protein translocase subunit SecA (Escherichia coli (strain K12)) (P10408 whole entry): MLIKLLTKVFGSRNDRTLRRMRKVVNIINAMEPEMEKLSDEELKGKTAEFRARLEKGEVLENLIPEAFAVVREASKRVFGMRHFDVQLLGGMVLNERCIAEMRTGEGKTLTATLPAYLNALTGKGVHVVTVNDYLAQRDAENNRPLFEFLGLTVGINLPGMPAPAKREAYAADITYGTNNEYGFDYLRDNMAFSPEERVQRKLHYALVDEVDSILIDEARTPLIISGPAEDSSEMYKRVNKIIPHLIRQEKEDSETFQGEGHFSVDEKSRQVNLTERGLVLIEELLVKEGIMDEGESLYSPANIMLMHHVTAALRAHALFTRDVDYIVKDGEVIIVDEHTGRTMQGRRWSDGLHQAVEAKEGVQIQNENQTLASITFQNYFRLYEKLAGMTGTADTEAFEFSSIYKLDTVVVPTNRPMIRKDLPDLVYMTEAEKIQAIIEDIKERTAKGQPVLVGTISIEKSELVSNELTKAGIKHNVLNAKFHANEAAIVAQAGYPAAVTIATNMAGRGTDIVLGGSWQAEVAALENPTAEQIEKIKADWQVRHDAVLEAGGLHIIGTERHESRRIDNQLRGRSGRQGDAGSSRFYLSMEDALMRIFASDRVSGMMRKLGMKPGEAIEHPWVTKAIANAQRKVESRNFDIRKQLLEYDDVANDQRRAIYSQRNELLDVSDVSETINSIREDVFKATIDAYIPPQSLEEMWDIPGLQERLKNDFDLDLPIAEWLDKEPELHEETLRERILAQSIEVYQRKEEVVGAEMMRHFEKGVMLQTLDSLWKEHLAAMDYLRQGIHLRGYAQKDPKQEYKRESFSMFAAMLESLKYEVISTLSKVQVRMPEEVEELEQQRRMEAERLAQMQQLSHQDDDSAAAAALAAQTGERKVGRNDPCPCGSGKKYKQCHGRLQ

| Compound | Percent Effect [1] [%] | Percent Effect [2] [%] | Percent Effect [3] [%] | Percent Effect [4] [%] | Percent Effect (Trypanosoma cruzi) [%] | Percent Effect [5] [%] | Percent Effect [6] [%] | Percent Effect (Homo sapiens) [%] | Percent Effect [7] [%] | Percent Effect [8] [%] | Percent Effect [9] [%] |
| --- | --- | --- | --- | --- | --- | --- | --- | --- | --- | --- | --- |
| CC(NC(=O)N(C)Cc1ccsc1)c1ccc2c(c1)CCC(=O)N2 (stereo unspecified) | -0.422 | 15.8 | 5 | 7.35 | 1.13 | -3.06 | 1.67 | 3.81 | 1.47 | 17.1 | -3.52 |
| Cc1nc(COC[C@]23COC[C@H]2CN(Cc2ccoc2)C3)cs1 | -4.99 | 0 | -4.16 | 13.2 | 6.94 | 0.248 | -2.49 | -33.4 | 3.23 | 11.1 | -1.94 |
| CC(C)c1nc(CN(C)CC2CCN(CCO)CC2)no1 | -2.78 | 0 | -3.56 | 0.371 | -1.35 | 2.86 | 1.9 | 1.02 | 2.65 | 9.76 | -3.71 |
| c1cnc(N2C[C@H]3CCN(c4cccnc4)C[C@H]3C2)nc1 | -6.23 | -5.41 | -3.42 | -2.92 | -2.15 | -0.417 | 26.1 | 6.67 | 5.94 | 13.4 | 7.23 |
| O=C(NCc1cnc2n1CCN(CC1CC1)CC2)C1CCC1 | -2.75 | 13.5 | -7.3 | 21.4 | 4.79 | 18.1 | 7.47 | -8.45 | 6.45 | 16.1 | -4.7 |
| Cc1cc(C[S+]([O-])CC(=O)Nc2c(C)cccc2C)no1 (stereo unspecified) | -7.01 | 18.2 | 15.8 | 7.26 | 0.187 | 4.63 | 2.03 | 5.44 | 8.74 | 9.76 | -3.01 |
| CC(=O)N1CCC(C(=O)NCCN2CCC(C)CC2)CC1 | -1.98 | 9.72 | 11.4 | -1.43 | -3.6 | 4.86 | 18.1 | -2.5 | 4.21 | 5.13 | -3.45 |
| CN1CCCC(Cc2ccnc3ccncc23)CC1 (stereo unspecified) | -5.09 | -1.35 | 2.02 | 0.644 | -0.988 | -2.09 | -0.312 | 3.76 | 2.15 | -1.3 | 4.65 |
| COc1ccc(CNC(=O)CNc2cc3c(cc2Cl)OCCCO3)cc1 | -3.73 | -2.7 | 2.47 | -4.48 | -2.25 | 0.744 | 3.35 | 11.5 | 1.07 | 1.24 | -1.22 |
| CC(NC(=O)COc1ccc(F)cc1)c1nnc2n1CCCCC2 (stereo unspecified) | -3.7 | 16.2 | -13.2 | 13.2 | 5.19 | -8.02 | 0.36 | 0.906 | 4.43 | 18.5 | -14.6 |
| Cc1cc(CC(=O)N(CC2CN(C)CCO2)c2nccs2)no1 (stereo unspecified) | 1.69 | 0 | -0.764 | 6.8 | 6.41 | 2.03 | 1.08 | -15.8 | 0 | 6.1 | -3.54 |
| NCCn1nc(C2CCN(Cc3ccc(Cl)c(Cl)c3)C2)c2nccnc21 (stereo unspecified) | -3.22 | -14.9 | 7.43 | 0.383 | 2.37 | -4.41 | 8.74 | 7.68 | 1.07 | -1.3 | -23.3 |
| CCN(CC)c1ccc(-c2nc(-c3cccc(OC)c3OC)no2)cn1 | -3.58 | 8 | -0.0158 | 12.2 | 6.52 | 17.2 | 0.349 | 10.7 | 1.64 | -8.64 | -2.98 |
| CCc1cc(NC2CCN(S(C)(=O)=O)CC2)n2nc(C)c(C)c2n1 | 0.159 | 4.17 | 4.89 | -1.11 | -4.37 | -2.21 | 22.6 | 5.75 | -10.5 | 2.56 | -1.42 |
| Cc1cc(CN(C)C(=O)C2CCCN(C(=O)c3ccc(Cl)cc3)C2)no1 (stereo unspecified) | -4.75 | -39 | 3.47 | 5.71 | -0.885 | -20.7 | 11.7 | 0.275 | 2.15 | 11.1 | -7.95 |
| Cc1ccc(F)c(OC2(C(=O)O)CCN(C(=O)N3CCCC3)CC2)c1 | 0.204 | -6.94 | 5.17 | -4.4 | -1.65 | 1.32 | 2.81 | -7.85 | 2.1 | 0 | 2.52 |
| COc1ccccc1CC(=O)NCc1c(C)nc2cc(=O)[nH]n2c1C | -2.98 | 0 | -13.8 | 9.27 | 3.01 | 1.53 | 8.02 | 7.43 | 4.41 | 7.32 | -7.8 |
| CCn1cc(NC(=O)NCC(O)CN2CCCCC2)cn1 (stereo unspecified) | -2.01 | 5.2 | 2.67 | 12.4 | 1.27 | 4 | 0.404 | 15.9 | 0 | 2.35 | -9.62 |
| O=C(NC[C@H]1OC[C@@H]2CCN(C(=O)c3ccco3)C[C@@H]21)C1CC1 | -4.23 | 2.7 | 1.41 | -2.71 | -3.81 | 5.21 | 10.6 | -3.1 | 2.15 | 11.1 | -4.6 |
| CC(C)S(=O)(=O)c1nnc(CCNC(=O)OC(C)(C)C)o1 | -7.35 | 4 | 2.34 | -6.84 | -5.3 | -9.33 | 14.1 | 17.5 | 3.17 | 2.56 | -8.11 |
| Cn1nc(C2CCCN(Cc3ccsc3)C2)c2nccnc21 (stereo unspecified) | -0.97 | 9.46 | 11.9 | -2.94 | -2.37 | -0.696 | 4.68 | 3.34 | 1.07 | 6.49 | -19.8 |

From ChEMBL document CHEMBL3988442, “University of Dundee, Small-Polar-MMV Screening Library” (2021)
